EPAC2 antagonist: antagonists of human EPAC2; Potency, µM (highest dose often 114 µM), inactives show at the highest dose activity, negative = inhibition, most hits filed as inhibitors; EPAC2 GEF exchange of Rap1B-BODIPY-GDP, fluorescence; AID 720708; Q8WZA2; actives 0.18% (n = 360,000); further: on the % scale 0 is the no-effect control and ±100 the full control effect; nearly all actives have a fitted effect of over 45% in size
Target sequence (Q8WZA2 whole entry, looked up): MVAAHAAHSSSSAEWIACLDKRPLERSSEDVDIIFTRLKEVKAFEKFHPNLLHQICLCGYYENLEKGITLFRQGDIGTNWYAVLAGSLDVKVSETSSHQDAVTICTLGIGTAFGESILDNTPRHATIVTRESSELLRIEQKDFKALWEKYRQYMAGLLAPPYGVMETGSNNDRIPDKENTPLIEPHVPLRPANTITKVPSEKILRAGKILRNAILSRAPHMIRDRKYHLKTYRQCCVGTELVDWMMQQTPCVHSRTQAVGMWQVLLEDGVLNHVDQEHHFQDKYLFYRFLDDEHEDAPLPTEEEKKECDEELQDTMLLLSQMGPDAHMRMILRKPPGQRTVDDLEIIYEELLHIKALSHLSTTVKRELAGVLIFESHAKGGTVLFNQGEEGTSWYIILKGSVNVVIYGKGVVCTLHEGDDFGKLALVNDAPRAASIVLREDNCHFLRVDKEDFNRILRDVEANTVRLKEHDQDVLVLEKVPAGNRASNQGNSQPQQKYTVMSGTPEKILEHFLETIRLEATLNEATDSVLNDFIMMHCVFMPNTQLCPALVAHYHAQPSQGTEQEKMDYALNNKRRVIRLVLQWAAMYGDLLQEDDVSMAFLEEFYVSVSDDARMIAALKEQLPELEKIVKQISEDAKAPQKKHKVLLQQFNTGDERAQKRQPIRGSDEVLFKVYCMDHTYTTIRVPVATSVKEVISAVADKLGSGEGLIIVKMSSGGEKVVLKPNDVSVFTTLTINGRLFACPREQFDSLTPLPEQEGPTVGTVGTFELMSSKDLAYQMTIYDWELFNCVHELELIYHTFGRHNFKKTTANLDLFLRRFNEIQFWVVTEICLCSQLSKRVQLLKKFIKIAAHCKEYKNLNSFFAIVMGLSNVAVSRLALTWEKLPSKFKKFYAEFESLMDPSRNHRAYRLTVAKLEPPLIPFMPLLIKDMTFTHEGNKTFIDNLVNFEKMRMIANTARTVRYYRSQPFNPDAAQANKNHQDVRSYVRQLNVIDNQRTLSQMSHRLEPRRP
RGS4 inhibitor: inhibitors of human regulator of G protein signaling 4; Potency, µM (top dose mostly 114 µM), for the others: at the highest dose activity change, negative = inhibition, usual class: inhibitors; actives 0.039% (n = 390,000); Transcreener GDP fluorescence polarization, RGS4-accelerated GTP hydrolysis; P49798; further: on the % scale 0 is the no-effect control and ±100 the full control effect; nearly all actives have a fitted effect of over 75% in size
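MLSMR compounds (23 nl, pin-transferred) preincubated 10 min at room temperature with a 500nM (2x) first reagent, then RGS4 at 900nM (2x) plus Transcreener GDP mix added; fluorescence polarization (620/688 nm) read before and after 90 min at 30 °C.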
ERG Ets-DNA blk: inhibitors of human ERG Ets domain-DNA interaction; P11308; Potency, µM (doses to about 76.9 µM), inactives show at the top dose FP activity, negative = inhibition, usual class: inhibitors; actives 0.028% (n = 370,000); fluorescence polarization, His-ERG Ets domain / labelled DNA; AID 624246; active means well fitted inhibition curve with a large enough effect in the polarisation, with a control signal flat; inconclusive means small, poorly fitted or top-dose-only effect, or effect the other way, or a change in a side signal; inactive means no such curve, though single readings can be large or run the other way; the % refers to the polarisation;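 further: polarization taken with two DNA probes labelled with fluorescein and Texas red; % of control where 0% means no effect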
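His-tagged ERG Ets domain (1 uM in the protein solution; 300mM KCl, 50mM Tris-HCl, 1mM EDTA, 1mM DTT, pH 7.5) received compound, then a probe mix of 5 nM fluorescein-DNA and 100nM Texas-615-DNA. Fluorescence polarization was read for both dyes.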
EPAC2 ag: agonists of human EPAC2 (RAPGEF4); EPAC2 activation, biochemical qHTS; response scale: 100% = 6.5 mM cAMP response; Potency, µM (series often up to 154 µM), for inactives: at the top dose activation, actives largely listed as activators; Q8WZA2; actives 0.079% (n = 360,000); further: nearly all actives have a fitted effect of over 50% in size
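Readout is BODIPY fluorescence (480 nm excitation, 540 nm emission), which falls as labeled GDP is exchanged off Rap1B. EPAC2 at 100 nM acted on 250 nM RAP1B-BODIPY-GDP with 50 uM GDP present.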
EPAC1 ag: agonists of human EPAC1; EPAC1 agonist qHTS, biochemical assay; response scale: 100% = response to 6.5 mM cAMP; Potency, µM (series often up to 154 µM), for the others: top-dose activation, actives largely listed as activators; AID 720707; actives 0.073% (n = 360,000); further: nearly all actives have a fitted effect of over 60% in size
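Compounds were pinned as a concentration titration into mixtures of EPAC1 (100 nM), BODIPY-GDP-loaded Rap1B (250 nM) and GDP (50 uM). After 5 min at room temperature, fluorescence was followed for 30 min; activity was scaled to 6.5 mM cAMP.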
EPAC1 antagonist: EPAC1 (human) antagonism. EPAC1 GEF assay, Rap1b-BODIPY-GDP exchange fluorescence. Potency, µM (top dose mostly 115 µM), for inactives: top-dose activity change, negative = inhibition, usual class: inhibitors. actives 0.14% (n = 360,000). AID 720709;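 further: plate controls were vehicle for no effect and positive control for full effect; nearly all actives have a fitted effect of over 50% in size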
Numbers without * were called inactive; ? = inconclusive; / = no result shown; ! = not active in a repeat. In the library only some 0.4% were active in any assay of this set; here they are far more common. Unless noted, the call rests on the fitted dose curve; in most records, active means well fitted curve in the direction sought with a large enough effect; inconclusive means small, poorly fitted or top-dose-only effect, or another doubt; inactive means no such curve, though single readings can be large; an effect the other way counts as inactive or inconclusive. Potency means the concentration at half of the fitted maximal effect.

SMILES | EPAC2 antagonist | RGS4 inhibitor | ERG Ets-DNA blk | EPAC2 ag | EPAC1 ag | EPAC1 antagonist
CCOC(=O)c1c(NC(=O)/C=C/c2ccc3c(c2)OCO3)sc(C)c1CC | 10.8% | 0.6% | -0.8% | 6.31µM* | -13.0% | -0.6%
Cc1cc(-c2ccc(C)c(S(=O)(=O)N3CCN(c4cccc(C(F)(F)F)c4)CC3)c2)on1 | / | -4.8% | -7.7% | / | / | /
O=C1c2ccccc2C(O)N1Cc1ccco1 (stereo not given) | 2.6% | -1.1% | -2.0% | 1.2% | 2.3% | 3.0%
CC1=C/C(=C(\c2cc(C)c(O)c(Br)c2)c2ccccc2S(=O)(=O)O)C=C(Br)C1=O | 39.8µM* | ? | 117.5% | -14.2% | -15.0% | ?
O=C(O)c1ccc(NC2=C/C(=N/S(=O)(=O)c3cccs3)c3ccccc3C2=O)cc1 | ? | / | / | 18.3% | -17.6% | 50.1µM*
COc1cccc(Cn2nnc3c(=O)[nH]c(C4CCN(C(=O)c5ccccc5Cl)CC4)nc32)c1 | / | -6.5% | -3.4% | / | / | /
CC(=O)C1=C(C)OC2(O)c3ccccc3C(=O)C12O (stereo not given) | -24.5% | -17.5% | -0.6% | 20.8% | 3.6% | 79.4µM*
Cc1cccc(OCC(=O)Nc2cccc(C(=O)Nc3ccccc3C(=O)O)c2)c1 | -8.3% | -21.2% | 1.0% | 0.4% | 0.4% | ?
Fc1ccc(C2=CC(c3ccc(Br)o3)n3ncnc3N2)cc1 (stereo not given) | 52.1% | ? | 15.5% | 12.0% | 100µM* | 93.8%
CCOc1ccc2noc3c2c1C(=O)c1ccccc1-3 | 3.9% | -17.0% | 4.4% | 8.3% | -11.5% | 3.7%
Nc1ccc2nc3c(=O)n(CCc4ccccc4)c(=O)[nH]c3nc2c1 | 14.3% | -48.4% | ? | 63.1µM* | 112µM* | 116.5%
Cc1c(-n2cc(C(=O)c3cc(F)ccc3O)cc(C#N)c2=O)c(=O)n(-c2ccccc2)n1C | 4.0% | 1.4% | 9.2% | 10.0% | 17.5% | -21.3%
CCCN(CC(=O)Nc1ccccc1C)C(=O)c1oc2ccc(OCC)cc2c1C | -3.1% | -2.3% | -3.2% | -11.2% | 126µM* | -16.5%
CC1CCN(c2ccc3c(c2)S(=O)(=O)c2cccc(C(=O)NC[C@@H]4CCCO4)c2C3=O)CC1 | 5.2% | -14.4% | 17.6% | 112µM* | 7.0% | -24.3%
N#C/C(=C\c1ccc[nH]1)C(=O)Nc1ccccc1Cl | 13.8% | -25.4% | -3.7% | 6.6% | -15.2% | -18.6%
S=c1[nH]nc(-c2cc(-c3ccccc3)n[nH]2)n1/N=C/c1ccc(Cl)cc1 | 1.1% | ? | 6.5% | -9.9% | 0.9% | 7.0%
CCCC(=O)N1c2nc(-c3ccco3)nn2C2(CCCCC2)[C@@H]2CCCC[C@@H]21 | / | -46.1% | -2.8% | / | / | /
CCN1CCc2c(sc(NC(=O)Nc3ccc(Cl)c(Cl)c3)c2C(N)=O)C1 | ? | ? | 8.3% | 100µM* | 100µM* | ?
CCn1ccc2c(OCC(=O)NCc3ccc(C)cc3)cccc2c1=O | / | 6.8% | 0.3% | / | / | /
CCc1nnc(NS(=O)(=O)c2ccc(NC(=S)NC(=O)/C=C/c3ccc(F)cc3)cc2)s1 | -2.7% | ? | 8.3% | -1.1% | -6.3% | 22.4µM*
Cc1ccccc1CNC(=O)CCCn1c(=O)c2cccn2c2cccnc21 | / | 0.6% | 1.1% | / | / | /
COc1cccc(Nc2ccccc2C(=O)O)c1 | -2.1% | 10.2% | -2.8% | 1.9% | 8.1% | ?
Cc1cccc(N2CCN(C(=O)C3CCN(S(=O)(=O)Cc4ccccc4)CC3)CC2)c1C | / | 23.5% | -1.3% | / | / | /
Cc1sc(N)c(C(=O)c2ccccc2Cl)c1C | 31.6µM* | -24.4% | -13.2% | 6.8% | 8.7% | 19.0%
Cc1cc2nc3c(=O)n(CCc4ccccc4)c(=O)[nH]c3nc2cc1N | 74.8% | -19.0% | -4.5% | 100µM* | ? | 19.7%
SMILES | EPAC2 antagonist | RGS4 inhibitor | ERG Ets-DNA blk | EPAC2 ag | EPAC1 ag | EPAC1 antagonist
COc1ccc(-c2nc3ccc(NC(=O)CO)cc3c(=O)n2Cc2cccc(Cl)c2)cc1COc1ccc(NC(C)=O)cc1 | / | 1.9% | / | / | / | /
NS(=O)(=O)c1cc(C(=O)NC2CCSc3ccccc32)ccc1Cl (stereo not given) | 35.5µM* | ? | -6.4% | -5.0% | -10.7% | 28.2µM*
NC(=S)NCCC[C@H](N)C(=O)O | / | 10.6µM*! | / | / | / | /
CCOC(=O)C1CCCCN1Cc1cccc(Oc2ccccc2)c1 (stereo not given) | 39.8µM* | 14.6% | 3.2% | 2.9% | -3.4% | -15.0%
CC(C)CNc1nc(NC(C)(C)C)nc(Oc2ccc(=O)n(-c3ccccc3)n2)n1 | / | -2.9% | -9.4% | / | / | /
O=[N+]([O-])c1cc(/C=N/N2CCOCC2)cs1 | -0.1% | -6.3% | 31.6µM* | 2.8% | 3.6% | -5.3%
Clc1ccc(-c2csc(=Nc3cccnc3)n2CCCn2ccnc2)cc1Cl | -7.3% | -4.7% | -3.7% | -2.3% | 6.5% | 9.5%
COc1ccc2c(c1)-c1nc(NC(=O)c3cc(Cl)ccc3OC)sc1CC2 | / | -32.5% | 0.1% | / | / | /
COc1ccc2c3c(cccc13)C(=O)CC2 | 125.0% | -54.0% | 28.2µM* | 112µM* | 100µM* | 222.2%
N#C/C(=C\c1cn(Cc2ccc(C#N)cc2)c2ccccc12)C(=O)NCc1cccs1 | 19.7% | -29.6% | -0.7% | 79.4µM* | -0.5% | 8.8%
CC1CC1c1ccc(/C=C(\C#N)C(=O)Nc2ccc(Cl)cc2)o1 (stereo not given) | -1.4% | -29.8% | 22.7% | 21.6% | 100µM* | 10.1%
C[C@H]1C(=O)N(S(=O)(=O)c2ccc([N+](=O)[O-])cc2)[C@H]1c1ccc(F)cc1 | / | -16.7% | / | / | / | /
Clc1cccc(Cl)c1C1Nc2cccc3cccc(c23)N1 | 56.2µM* | ? | 19.7% | 10.5% | 7.4% | ?
